# Reference: article PMC11006913
# Residue numbers refer to the chain shown, from its start.
# Key:
# Assay in all cases: PBM; 200 nM protein, PBS
# Details in all cases: dsDNA, one strand shown
# VENTX [1] = molecular target: T1, VENTX (Homo sapiens, UniProt O95231 78-163, R121Q)
# T1 sequence: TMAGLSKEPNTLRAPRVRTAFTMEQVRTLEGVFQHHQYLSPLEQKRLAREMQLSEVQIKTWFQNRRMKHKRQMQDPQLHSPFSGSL
# PAX4 [2] = molecular target: T2, PAX4 (Homo sapiens, UniProt O43316 9-242, R200K)
# T2 sequence: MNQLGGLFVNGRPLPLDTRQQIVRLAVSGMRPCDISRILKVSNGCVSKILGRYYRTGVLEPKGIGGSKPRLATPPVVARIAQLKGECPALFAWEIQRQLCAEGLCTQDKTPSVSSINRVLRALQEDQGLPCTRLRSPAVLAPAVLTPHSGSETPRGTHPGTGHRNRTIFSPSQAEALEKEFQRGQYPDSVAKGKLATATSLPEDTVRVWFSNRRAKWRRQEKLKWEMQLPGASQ
# VENTX [3] = molecular target: T3, VENTX (Homo sapiens, UniProt O95231 78-163, Y115F)
# T3 sequence: T1 sequence with Y38F, Q44R
# PAX4 [4] = molecular target: T4, PAX4 (Homo sapiens, UniProt O43316 9-242)
# T4 sequence: T2 sequence with K192R
# PAX4 [5] = molecular target: T5, PAX4 (Homo sapiens, UniProt O43316 9-242, R200Q)
# T5 sequence: T2 sequence with K192Q
# PAX4 [6] = molecular target: T6, PAX4 (Homo sapiens, UniProt O43316 9-242, F177V)
# T6 sequence: T2 sequence with F169V, K192R
# PAX4 [7] = molecular target: T7, PAX4 (Homo sapiens, UniProt O43316 9-242, F177Y)
# T7 sequence: T2 sequence with F169Y, K192R
# PAX4 [8] = molecular target: T8, PAX4 (Homo sapiens, UniProt O43316 9-242, R227W)
# T8 sequence: T2 sequence with K192R, R219W
# CRX = CRX (Homo sapiens, UniProt O43186 26-111, R41L)
# Sequence of CRX (O43186 26-111 R41L): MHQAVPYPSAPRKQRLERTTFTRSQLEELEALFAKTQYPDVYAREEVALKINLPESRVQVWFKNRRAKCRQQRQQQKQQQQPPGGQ
# VENTX [9] = molecular target: T9, VENTX (Homo sapiens, UniProt O95231 78-163)
# T9 sequence: T1 sequence with Q44R
# VAX1 [10] = molecular target: VAX1 (Homo sapiens, UniProt Q5SQQ9 86-172)
# Sequence of VAX1 (Homo sapiens, UniProt Q5SQQ9 86-172) (Q5SQQ9 86-172): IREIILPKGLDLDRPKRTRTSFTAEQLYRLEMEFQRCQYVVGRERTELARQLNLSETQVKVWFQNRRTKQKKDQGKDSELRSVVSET
# VAX1 [11] = molecular target: VAX1 (Homo sapiens, UniProt Q5SQQ9 86-172, T142I)
# Sequence of VAX1 (Homo sapiens, UniProt Q5SQQ9 86-172, T142I) (Q5SQQ9 86-172 T142I): as the sequence (Q5SQQ9 86-172) above, with T57I counted along it
# VAX1 [12] = molecular target: VAX1 (Homo sapiens, UniProt Q5SQQ9 86-172, K157R)
# Sequence of VAX1 (Homo sapiens, UniProt Q5SQQ9 86-172, K157R) (Q5SQQ9 86-172 K157R): as the sequence (Q5SQQ9 86-172) above, with K72R counted along it
# HOXB9 [13] = molecular target: HOXB9 (Homo sapiens, UniProt P17482 171-250, T197M)
# Sequence of HOXB9 (Homo sapiens, UniProt P17482 171-250, T197M) (P17482 171-250 T197M): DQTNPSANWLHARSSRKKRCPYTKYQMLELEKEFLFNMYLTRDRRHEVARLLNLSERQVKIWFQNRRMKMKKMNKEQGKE
# HOXC9 [14] = molecular target: HOXC9 (Homo sapiens, UniProt P31274 178-260, K195R)
# Sequence of HOXC9 (Homo sapiens, UniProt P31274 178-260, K195R) (P31274 178-260 K195R): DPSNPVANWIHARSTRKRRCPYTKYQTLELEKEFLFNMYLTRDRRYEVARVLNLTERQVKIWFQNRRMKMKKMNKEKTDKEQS
# HOXC10 [15] = molecular target: HOXC10 (Homo sapiens, UniProt Q9NYD6 254-340)
# Sequence of HOXC10 (Homo sapiens, UniProt Q9NYD6 254-340) (Q9NYD6 254-340): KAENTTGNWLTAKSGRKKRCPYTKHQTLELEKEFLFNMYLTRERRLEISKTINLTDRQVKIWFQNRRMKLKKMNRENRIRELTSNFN
# ALX4 = ALX4 (Homo sapiens, UniProt Q9H161 200-286, Q225E)
# Sequence of ALX4 (Q9H161 200-286 Q225E): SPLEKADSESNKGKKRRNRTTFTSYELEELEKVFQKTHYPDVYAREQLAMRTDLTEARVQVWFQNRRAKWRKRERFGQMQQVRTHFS
# HOXB9 [16] = molecular target: HOXB9 (Homo sapiens, UniProt P17482 171-250)
# Sequence of HOXB9 (Homo sapiens, UniProt P17482 171-250) (P17482 171-250): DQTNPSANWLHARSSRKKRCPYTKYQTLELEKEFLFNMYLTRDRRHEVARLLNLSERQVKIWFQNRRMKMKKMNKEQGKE
# HOXC9 [17] = molecular target: HOXC9 (Homo sapiens, UniProt P31274 178-260)
# Sequence of HOXC9 (Homo sapiens, UniProt P31274 178-260) (P31274 178-260): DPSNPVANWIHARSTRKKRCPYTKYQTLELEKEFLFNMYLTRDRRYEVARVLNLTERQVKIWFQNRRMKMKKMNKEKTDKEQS
# HOXD13 [18] = molecular target: HOXD13 (Homo sapiens, UniProt P35453 263-343, T313R)
# Sequence of HOXD13 (Homo sapiens, UniProt P35453 263-343, T313R) (P35453 263-343 T313R): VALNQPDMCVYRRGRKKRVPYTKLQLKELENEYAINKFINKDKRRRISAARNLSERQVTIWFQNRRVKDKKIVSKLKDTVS
# HOXC9 [19] = molecular target: HOXC9 (Homo sapiens, UniProt P31274 178-260, R193K)
# Sequence of HOXC9 (Homo sapiens, UniProt P31274 178-260, R193K) (P31274 178-260 R193K): as the sequence (P31274 178-260) above, with R16K counted along it
# HOXD13 [20] = molecular target: HOXD13 (Homo sapiens, UniProt P35453 263-343)
# Sequence of HOXD13 (Homo sapiens, UniProt P35453 263-343) (P35453 263-343): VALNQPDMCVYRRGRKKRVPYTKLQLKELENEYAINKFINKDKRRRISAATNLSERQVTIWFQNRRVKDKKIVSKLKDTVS
# HOXC10 [21] = molecular target: HOXC10 (Homo sapiens, UniProt Q9NYD6 254-340, K271E)
# Sequence of HOXC10 (Homo sapiens, UniProt Q9NYD6 254-340, K271E) (Q9NYD6 254-340 K271E): as the sequence (Q9NYD6 254-340) above, with K18E counted along it
# HOXD13 [22] = molecular target: HOXD13 (Homo sapiens, UniProt P35453 263-343, T313A)
# Sequence of HOXD13 (Homo sapiens, UniProt P35453 263-343, T313A) (P35453 263-343 T313A): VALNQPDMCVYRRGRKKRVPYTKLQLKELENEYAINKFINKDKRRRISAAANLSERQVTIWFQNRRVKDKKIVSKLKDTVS
# HOXB9 [23] = molecular target: HOXB9 (Homo sapiens, UniProt P17482 171-250, R186Q)
# Sequence of HOXB9 (Homo sapiens, UniProt P17482 171-250, R186Q) (P17482 171-250 R186Q): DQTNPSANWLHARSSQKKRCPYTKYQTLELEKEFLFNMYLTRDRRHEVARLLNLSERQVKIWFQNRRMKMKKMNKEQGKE
# HOXC9 [24] = molecular target: HOXC9 (Homo sapiens, UniProt P31274 178-260, R222W)
# Sequence of HOXC9 (Homo sapiens, UniProt P31274 178-260, R222W) (P31274 178-260 R222W): as the sequence (P31274 178-260) above, with R45W counted along it
sequence,measurement,setting,value
CGCATTAA,binding signal,VENTX [1],"10.5 upbm affinity estimate (log intensity, higher = more binding, comparable within an allelic series)"
same,binding signal,PAX4 [2],"11.7 upbm affinity estimate (log intensity, higher = more binding, comparable within an allelic series)"
same,binding signal,VENTX [3],"10.6 upbm affinity estimate (log intensity, higher = more binding, comparable within an allelic series)"
same,binding signal,PAX4 [4],"12.1 upbm affinity estimate (log intensity, higher = more binding, comparable within an allelic series)"
same,binding signal,PAX4 [5],"11.6 upbm affinity estimate (log intensity, higher = more binding, comparable within an allelic series)"
same,binding signal,PAX4 [6],"10.4 upbm affinity estimate (log intensity, higher = more binding, comparable within an allelic series)"
same,binding signal,PAX4 [7],"11 upbm affinity estimate (log intensity, higher = more binding, comparable within an allelic series)"
same,binding signal,PAX4 [8],"10.9 upbm affinity estimate (log intensity, higher = more binding, comparable within an allelic series)"
same,binding signal,CRX,"10.9 upbm affinity estimate (log intensity, higher = more binding, comparable within an allelic series)"
TAATCGGA,binding signal,VENTX [1],"10.4 upbm affinity estimate (log intensity, higher = more binding, comparable within an allelic series)"
same,binding signal,VENTX [3],"10.6 upbm affinity estimate (log intensity, higher = more binding, comparable within an allelic series)"
TAATGCGA,binding signal,VENTX [1],"10.2 upbm affinity estimate (log intensity, higher = more binding, comparable within an allelic series)"
same,binding signal,PAX4 [2],"11.7 upbm affinity estimate (log intensity, higher = more binding, comparable within an allelic series)"
same,binding signal,PAX4 [4],"12.1 upbm affinity estimate (log intensity, higher = more binding, comparable within an allelic series)"
same,binding signal,PAX4 [5],"11.4 upbm affinity estimate (log intensity, higher = more binding, comparable within an allelic series)"
same,binding signal,PAX4 [6],"10.4 upbm affinity estimate (log intensity, higher = more binding, comparable within an allelic series)"
same,binding signal,PAX4 [7],"10.9 upbm affinity estimate (log intensity, higher = more binding, comparable within an allelic series)"
same,binding signal,PAX4 [8],"10.9 upbm affinity estimate (log intensity, higher = more binding, comparable within an allelic series)"
same,binding signal,CRX,"10.6 upbm affinity estimate (log intensity, higher = more binding, comparable within an allelic series)"
CCGATTAG,binding signal,VENTX [1],"11.6 upbm affinity estimate (log intensity, higher = more binding, comparable within an allelic series)"
same,binding signal,VENTX [9],"12.9 upbm affinity estimate (log intensity, higher = more binding, comparable within an allelic series)"
same,binding signal,VENTX [3],"11.6 upbm affinity estimate (log intensity, higher = more binding, comparable within an allelic series)"
same,binding signal,CRX,"11.4 upbm affinity estimate (log intensity, higher = more binding, comparable within an allelic series)"
CCAGCTGC,binding signal,VENTX [1],"8.15 upbm affinity estimate (log intensity, higher = more binding, comparable within an allelic series)"
same,binding signal,VENTX [9],"8.27 upbm affinity estimate (log intensity, higher = more binding, comparable within an allelic series)"
same,binding signal,VENTX [3],"8.21 upbm affinity estimate (log intensity, higher = more binding, comparable within an allelic series)"
same,binding signal,VAX1 [10],"7.42 upbm affinity estimate (log intensity, higher = more binding, comparable within an allelic series)"
same,binding signal,VAX1 [11],"7.3 upbm affinity estimate (log intensity, higher = more binding, comparable within an allelic series)"
same,binding signal,VAX1 [12],"7.2 upbm affinity estimate (log intensity, higher = more binding, comparable within an allelic series)"
AATAAAAT,binding signal,HOXB9 [13],"10 upbm affinity estimate (log intensity, higher = more binding, comparable within an allelic series)"
same,binding signal,HOXC9 [14],"12.7 upbm affinity estimate (log intensity, higher = more binding, comparable within an allelic series)"
same,binding signal,HOXC10 [15],"12.5 upbm affinity estimate (log intensity, higher = more binding, comparable within an allelic series)"
same,binding signal,ALX4,"11.1 upbm affinity estimate (log intensity, higher = more binding, comparable within an allelic series)"
same,binding signal,HOXB9 [16],"12.1 upbm affinity estimate (log intensity, higher = more binding, comparable within an allelic series)"
same,binding signal,HOXC9 [17],"12.7 upbm affinity estimate (log intensity, higher = more binding, comparable within an allelic series)"
same,binding signal,HOXD13 [18],"10.8 upbm affinity estimate (log intensity, higher = more binding, comparable within an allelic series)"
same,binding signal,HOXC9 [19],"12.7 upbm affinity estimate (log intensity, higher = more binding, comparable within an allelic series)"
same,binding signal,HOXD13 [20],"11.8 upbm affinity estimate (log intensity, higher = more binding, comparable within an allelic series)"
same,binding signal,HOXC10 [21],"12 upbm affinity estimate (log intensity, higher = more binding, comparable within an allelic series)"
same,binding signal,HOXD13 [22],"11.8 upbm affinity estimate (log intensity, higher = more binding, comparable within an allelic series)"
same,binding signal,HOXB9 [23],"11.7 upbm affinity estimate (log intensity, higher = more binding, comparable within an allelic series)"
same,binding signal,HOXC9 [24],"11.5 upbm affinity estimate (log intensity, higher = more binding, comparable within an allelic series)"
